Results on 13 compounds are retold here after PubChem BioAssay (NCATS).

Test [1] deals with ATP-dependent 6-phosphofructokinase (Trypanosoma brucei brucei) (UniProt O15648). Description: qHTS Assay to Find Inhibitors of T. brucei phosphofructokinase: hit validation (AID 492961).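 Further: luminescence reports ADP formed as PFK phosphorylates fructose-6-phosphate with ATP; on the % scale 0 is the no-effect control and ±100 the full control effect.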 To be noted: T. brucei PFK, ADP-Glo luminescence; series mostly up to 51.4 µM. Summed up: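 Reaction: 0.1 M triethanolamine pH 8.0, 5 mM MgCl2, F6P 0.5 mM, ATP 0.1 mM, PFK 1.25 nM, 45 min RT. Read-out: ADP-Glo luminescence. Analysis: concentration-response fits, classed by r2 and efficacy.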
Sequence of ATP-dependent 6-phosphofructokinase (Trypanosoma brucei brucei) (O15648 whole entry, looked up): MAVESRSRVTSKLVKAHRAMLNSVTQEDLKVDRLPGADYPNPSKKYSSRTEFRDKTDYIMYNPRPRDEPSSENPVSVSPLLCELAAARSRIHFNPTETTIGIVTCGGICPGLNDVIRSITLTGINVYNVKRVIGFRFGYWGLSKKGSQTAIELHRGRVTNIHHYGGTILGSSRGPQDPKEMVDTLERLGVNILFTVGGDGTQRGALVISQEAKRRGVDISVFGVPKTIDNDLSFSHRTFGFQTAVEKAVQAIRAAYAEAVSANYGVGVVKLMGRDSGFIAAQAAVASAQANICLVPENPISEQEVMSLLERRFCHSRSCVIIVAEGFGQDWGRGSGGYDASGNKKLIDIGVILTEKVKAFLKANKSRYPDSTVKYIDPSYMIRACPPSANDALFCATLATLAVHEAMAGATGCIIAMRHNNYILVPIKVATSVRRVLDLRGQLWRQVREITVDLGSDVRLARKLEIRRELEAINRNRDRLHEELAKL

Test [2] is described as follows: qHTS profiling for inhibitors of Plasmodium falciparum proliferation (AID 504749). Further: nearly all actives have a fitted effect of over 60% in size. Further: potency means the concentration at half of the fitted maximal effect.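 On activity, negative = inhibition: 0% = DMSO vehicle and full inhibition = artemisinin control.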 To be noted: P. falciparum in erythrocytes, SYBR Green DNA, 72 h, at 28.7 µM (top of the series). Summed up: (§1)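 P. falciparum-infected erythrocytes (0.3% parasitemia, 2.5% hematocrit final) were exposed to compounds for 72 h at 37 C in 5% CO2, then lysed with SYBR Green buffer overnight at room temperature; parasite DNA fluorescence was normalized to artemisinin and DMSO controls.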
(In general: Quantitative high-throughput screening tests each substance at several concentrations.)

A further test concerns 3D7. Described as above. Particulars: P. falciparum in erythrocytes, SYBR Green DNA, 72 h; series mostly up to 28.7 µM. Summed up: as §1
Another test relates to ATS189. The test is described as above. To be noted: P. falciparum in erythrocytes, SYBR Green DNA, 72 h; series mostly up to 28.7 µM. Summed up:
as §1

The test system of the next test is CP185. The test is described as above. Particulars: P. falciparum in erythrocytes, SYBR Green DNA, 72 h; series mostly up to 28.7 µM. Summed up: as §1
A further test has as its system CP191. The test is described as above. To be noted: P. falciparum in erythrocytes, SYBR Green DNA, 72 h; series mostly up to 28.7 µM. Summed up:
as §1

The next test deals with CP192. Described as above. Particulars: P. falciparum in erythrocytes, SYBR Green DNA, 72 h; series mostly up to 28.7 µM. A digest of the protocol: as §1
The test system of a further test is CP211. The description is as above. To be noted: P. falciparum in erythrocytes, SYBR Green DNA, 72 h; series mostly up to 28.7 µM. A digest of the protocol: as §1
The subject of another test is CP217. The test is described as above. Particulars: P. falciparum in erythrocytes, SYBR Green DNA, 72 h; series mostly up to 28.7 µM. Summed up: as §1
Another test deals with CP238. Described as above. To be noted: P. falciparum in erythrocytes, SYBR Green DNA, 72 h; series mostly up to 28.7 µM. Summed up:
as §1

Another test deals with CP252. Described as above. To be noted: P. falciparum in erythrocytes, SYBR Green DNA, 72 h; series mostly up to 28.7 µM. A digest of the protocol: as §1
The subject of the next test is CP262. The test is described as above. Particulars: P. falciparum in erythrocytes, SYBR Green DNA, 72 h; series mostly up to 28.7 µM. A digest of the protocol:
as §1

The subject of a further test is CP265. Described as above. To be noted: P. falciparum in erythrocytes, SYBR Green DNA, 72 h; series mostly up to 28.7 µM. A digest of the protocol: as §1
A further test concerns CP269. The description is as above. To be noted: P. falciparum in erythrocytes, SYBR Green DNA, 72 h; series mostly up to 28.7 µM. A digest of the protocol: as §1
The next test has as its system CP286. Described as above. To be noted: P. falciparum in erythrocytes, SYBR Green DNA, 72 h; series mostly up to 28.7 µM. Summed up: as §1
The next test relates to CP329. The test is described as above. Particulars: P. falciparum in erythrocytes, SYBR Green DNA, 72 h; series mostly up to 28.7 µM. Summed up:
as §1

Another test concerns Dd2. The description is as above. Particulars: P. falciparum in erythrocytes, SYBR Green DNA, 72 h; series mostly up to 28.7 µM. A digest of the protocol:
as §1

A further test concerns ECU. The description is as above. Particulars: P. falciparum in erythrocytes, SYBR Green DNA, 72 h; series mostly up to 28.7 µM. A digest of the protocol:
as §1

Another test deals with FAB9. Described as above. To be noted: P. falciparum in erythrocytes, SYBR Green DNA, 72 h; series mostly up to 28.7 µM. Summed up: as §1
The subject of the next test is CP194. Described as above. To be noted: P. falciparum in erythrocytes, SYBR Green DNA, 72 h; series mostly up to 28.7 µM. A digest of the protocol: as §1

Structures are written as SMILES. Inconclusive results are not listed. Calls of active or inactive are those of the source. The call rests on the fitted dose curve; in most records, active means well fitted curve in the direction sought with a large enough effect; inconclusive means small, poorly fitted or top-dose-only effect, or another doubt; inactive means no such curve, though single readings can be large; an effect the other way counts as inactive or inconclusive.

Consider `C#C[C@@]1(O)CC[C@@H]2[C@H]3CCC4=C/C(=N\O)CC[C@H]4[C@@H]3CC[C@]21CC`, for which the Potency entry (in test [1]; in the test with 3D7; in the test on ATS189; in the test with CP185; in the test with CP191; with CP192) was “inactive” in each case. Moreover, the Potency result with CP211, in the test on CP217, in the test with CP238, with CP252, in the test on CP262 and in the test with CP265 was “inactive” throughout. Further, the Potency entry in the test on CP269, in the test with CP286, with CP329, with Dd2, with ECU and in the test with FAB9 was “inactive” each time. Moreover, the activity, negative = inhibition in [2] (parasite line A) is -13.3% (inactive); in test [2] (parasite line B), -2.2% (inactive).
Take `C/C=C1/NN(CCCN2CCN(c3cccc(Cl)c3)CC2)C(=O)N1CCOc1ccccc1`: the Potency entry (in [1]; with 3D7; in the test on ATS189; with CP185; in the test on CP192; in the test on CP194) was “inactive” each time. Moreover, the Potency entry with CP211, with CP217, in the test with CP238, in the test on CP252, in the test on CP262 and with CP265 was “inactive” each time. Moreover, the Potency entry with CP269, with CP286, in the test with CP329, in the test with ECU and in the test on FAB9 was “inactive” in each case. For the same compound, the activity, negative = inhibition in test [2] (parasite line A) is -8.67% (inactive); in test [2] (parasite line B), 7.5% (inactive).
In the case of `O=C(NC(CO)C(O)c1ccc([N+](=O)[O-])cc1)C(Cl)Cl` (centres undefined), the Potency entry (in test [1]; with CP194; in the test with ECU; in the test with FAB9) was “inactive” each time. Besides, the Potency in the test with CP269 was 3.01 µM (active); with Dd2 it was 8.91 µM (active).
For the compound `CCC(=O)OC1C(N(C)C)CC(C)O[C@H]1O[C@H]1[C@H](C)[C@@H](O[C@H]2CC(OC)[C@@H](O)C(C)O2)[C@H](C)C(=O)O[C@@H](CC)[C@](C)(O)[C@@H](O)[C@H](C)C(=O)[C@@H](C)C[C@]1(C)O` (some centres undefined), the Potency result (in test [1]; with 3D7; in the test with ATS189; in the test on CP192; with CP194; in the test with CP211) was “inactive” each time. The Potency entry with CP238, in the test on CP262 and in the test on FAB9 was “inactive” in each case. Moreover, the Potency in the test with Dd2 is 12.6 µM (active).
`COc1ccc(CC(C)NCC(O)c2ccc(O)c(NC=O)c2)cc1` (centres undefined): in test [1], the Potency entry was “inactive”.
Consider `C/C(=C(/CCOC(=O)C(C)C)SS/C(CCOC(=O)C(C)C)=C(\C)N(C=O)Cc1cnc(C)nc1N)N(C=O)Cc1cnc(C)nc1N`, for which the Potency entry (in test [1]; in the test on 3D7; with ATS189; with CP185; in the test on CP192; in the test on CP194) was “inactive” throughout. In addition, the Potency entry with CP211, with CP217, in the test on CP238, with CP252, with CP265 and in the test on CP269 was “inactive” in each case. Also, the Potency result in the test with CP286, in the test with Dd2, in the test on ECU and in the test on FAB9 was “inactive” throughout. For the same compound, the activity, negative = inhibition in test [2] (parasite line B) is -17.2% (inactive).
On to `CC1=C(/C=C/C(C)=C\C=C\C(C)=C\C=C\C=C(C)\C=C\C=C(C)\C=C\C2=C(C)C[C@@H](O)CC2(C)C)C(C)(C)C[C@H](O)C1`, for which the Potency result (in test [1]; with CP185; in the test with CP191; with CP192; in the test with CP194; in the test with CP211) was “inactive” each time. The Potency result in the test with CP238, in the test on CP262, in the test with CP265, in the test on CP269, with CP329 and in the test with FAB9 was “inactive” each time. Also, the Potency in the test with CP286 was 11.2 µM (active); with Dd2, 11.2 µM (active); in the test on ECU, 14.1 µM (active).
On to `Nc1nc(Cl)nc2c1ncn2[C@@H]1O[C@H](CO)[C@H](O)C1F` (some centres undefined), for which the Potency entry (in test [1]; with 3D7; in the test with ATS189; in the test on CP185; in the test on CP191; in the test with CP192) was “inactive” in each case. Besides, the Potency result in the test on CP194, in the test on CP211, with CP217, in the test with CP238, in the test on CP252 and in the test on CP262 was “inactive” in each case. In addition, the Potency result with CP265, in the test on CP269, in the test on CP286, in the test on CP329, in the test with Dd2 and in the test on ECU was “inactive” in each case. Further, the Potency result with FAB9 is “inactive”. Further, the activity, negative = inhibition in test [2] (parasite line A) was -2.17% (inactive).
Regarding `C=CCN1CC(C(=O)N(CCCN(C)C)C(=O)NCC)CC2c3cccc4[nH]cc(c34)CC21` (centres undefined), the Potency result (in test [1]; in the test on CP185; in the test with CP192; in the test on CP194; with CP211; in the test on CP238) was “inactive” throughout. The Potency entry with CP262, in the test on CP265, in the test with CP269, in the test on CP329 and in the test on FAB9 was “inactive” each time. Moreover, the activity, negative = inhibition in [2] (parasite line B) was -28.9% (inactive). In addition, the Potency was 12.6 µM (active) with CP286 and 8.91 µM (active) in the test with Dd2.
In the case of `OCC(O)C(O)C(O)C(O)CO` (centres undefined), the Potency result (in test [1]; in the test on 3D7; in the test on ATS189; in the test on CP185; in the test with CP191; in the test with CP192) was “inactive” each time. Also, the Potency result in the test with CP194, with CP211, in the test on CP217, with CP238, in the test with CP252 and in the test with CP262 was “inactive” in each case. For the same compound, the Potency result with CP265, in the test with CP269, with CP286, with CP329, in the test with Dd2 and in the test on ECU was “inactive” in each case. Also, in the test on FAB9, the Potency result was “inactive”. In addition, the activity, negative = inhibition in [2] (parasite line B) was 7.82% (inactive).
Consider `CC1=C(C/C=C(\C)CCCC(C)CCCC(C)CCCC(C)C)C(=O)c2ccccc2C1=O` (centres undefined), for which the Potency result (in [1]; in the test on CP185; in the test on CP192; with CP194; in the test with CP211; in the test on CP217) was “inactive” each time. Besides, the Potency entry with CP238, in the test with CP252, with CP262, in the test with CP269, in the test on CP329 and in the test with ECU was “inactive” throughout. Moreover, the Potency result in the test with FAB9 is “inactive”. The activity, negative = inhibition in test [2] (parasite line A) was -26.3% (inactive). Besides, the Potency with 3D7 and in the test with Dd2 was 8.91 µM (active) in each case.
Take `C=C1CCC(O)C/C1=C/C=C1\CCC[C@]2(C)[C@@H]([C@H](C)/C=C/[C@H](C)C(C)C)CC[C@@H]12` (some centres undefined): the Potency entry (in test [1]; with 3D7; with CP192; in the test with CP194; in the test with CP211; with CP238) was “inactive” each time. The Potency entry with CP262, in the test on CP269, with CP286, in the test with CP329 and in the test with FAB9 was “inactive” each time.
Turning to `CC[C@H]1OC(=O)[C@H](C)C(=O)[C@H](C)[C@@H](OC2O[C@H](C)C[C@H](N(C)C)[C@@H]2O)[C@@](C)(OC)C[C@@H](C)C(=O)[C@@H](C)C2N(CCCCn3cnc(-c4cccnc4)c3)C(=O)O[C@@]21C` (some centres undefined), the Potency entry (in test [1]; with CP185; with CP192; in the test with CP194; in the test on CP211; in the test with CP238) was “inactive” throughout. Besides, the Potency result in the test with CP252, in the test with CP262, in the test with CP265, in the test on CP269, in the test with CP286 and with CP329 was “inactive” throughout. The Potency result with FAB9 was “inactive”. Moreover, in test [2] (parasite line A), the activity, negative = inhibition was -28.5% (inactive). For the same compound, the Potency with ECU was 10 µM (active).
